Screening results from PubChem BioAssay.
In the library only some 2.8% were active in any assay of this set; here they are far more common.
HepG2 viability – HepG2 cytotoxicity, counter-screen for TGF-b inhibitors. HepG2 CAGA-GFP viability, ATP luminescence, 18 h. hit rate 0.76% among 410,000. AID 588856. Potency, µM (series often up to 46.1 µM), without a hit: at the highest dose activity change, negative = cytotoxicity, most hits filed as cytotoxic; note: potency is the fitted concentration of half-maximal effect
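CellTiter-Glo luminescence gave cytotoxicity after 18 hours at 37 degrees C. The cells were HepG2 CAGA-GFP in 1% FBS DMEM, stimulated with 500 pg/mL TGF-beta after compound addition. %Activity was normalised to no-cell wells (complete cell-killing) and DMSO (no toxicity), and curves were fitted and classified.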
ATXN viability – reduces viability in counter-screen for ATXN expression inhibitors; S2 cells (HEK-293 line with an ATXN2-luciferase reporter) viability, CellTiter-Fluor protease fluorescence, 24 h; Potency, µM (highest dose often 56.7 µM), most hits filed as cytotoxic; AID 651635; hit rate 0.49% among 400,000; note: potency is the fitted concentration of half-maximal effect; nearly all actives have a fitted effect of over 40% in size
ATXN2 expr inh – inhibitors of ATXN2 expression; HEK-293 ATXN2-luciferase reporter, luminescence, 24 h; Potency, µM (doses to about 57 µM), for the others: top-dose activity change, negative = inhibition, hits mostly inhibitors; hit rate 0.72% among 360,000; note: potency is the fitted concentration of half-maximal effect; % is set by controls: 0 for no effect and ±100 for the full control effect; nearly all actives have a fitted effect of over 55% in size
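ATXN2-luciferase reporter cells (luciferase flanked by upstream and downstream ATXN2 gene portions) were treated 24 h at 37 °C with compounds at up to 57 uM. SteadyGlo luminescence gave expression; GF-AFC fluorescence gave viability.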
Six1-Eya2 inh – blocks human Six1 binding to Eya2. Q15475+O00167. AlphaScreen GST-Six1/His-Eya2 binding, biochemical; stronger effect = lower value. activity change, % (test concentration not listed). hit rate 0.56% among 360,000; in the data active = activity change below about -65%; inconclusive = mostly about -30% to -63%; note: % is set by controls: 0 for no effect and ±100 for the full control effect
Target sequence (O00167 whole entry, looked up): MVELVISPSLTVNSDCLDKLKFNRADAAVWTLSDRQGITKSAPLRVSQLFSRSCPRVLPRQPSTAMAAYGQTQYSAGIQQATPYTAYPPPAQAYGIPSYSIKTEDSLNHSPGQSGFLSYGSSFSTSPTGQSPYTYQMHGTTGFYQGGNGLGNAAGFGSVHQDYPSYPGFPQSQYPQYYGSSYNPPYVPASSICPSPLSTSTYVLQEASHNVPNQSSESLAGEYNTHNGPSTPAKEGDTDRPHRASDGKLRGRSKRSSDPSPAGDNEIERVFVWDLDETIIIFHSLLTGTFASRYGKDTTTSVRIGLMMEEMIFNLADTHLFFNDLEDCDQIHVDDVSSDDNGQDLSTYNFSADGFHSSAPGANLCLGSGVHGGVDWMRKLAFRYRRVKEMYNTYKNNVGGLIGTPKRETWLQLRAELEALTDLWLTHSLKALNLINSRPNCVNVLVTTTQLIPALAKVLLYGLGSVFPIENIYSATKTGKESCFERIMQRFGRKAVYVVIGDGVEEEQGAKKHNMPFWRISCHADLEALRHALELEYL
Target sequence (Q15475 whole entry, looked up): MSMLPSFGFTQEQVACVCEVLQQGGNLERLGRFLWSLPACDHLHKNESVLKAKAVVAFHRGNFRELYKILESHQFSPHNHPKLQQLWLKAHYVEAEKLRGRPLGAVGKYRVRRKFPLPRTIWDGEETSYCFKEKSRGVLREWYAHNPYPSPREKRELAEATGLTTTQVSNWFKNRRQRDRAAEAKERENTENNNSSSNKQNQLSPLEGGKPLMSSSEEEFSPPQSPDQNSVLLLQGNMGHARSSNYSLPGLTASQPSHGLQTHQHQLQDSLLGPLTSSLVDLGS
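Six1/Eya2 binding was read as AlphaScreen signal after compounds were pinned into GST-Six1 plus His-tagged Eya2 (5X stock 250/500 nM) in pH 8.0 Tris/NaCl/TCEP buffer, beads added, then incubated 1 h, 37 C, dark.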
TGFb inhibitor – inhibitors of TGF-b signaling; HepG2 CAGA-GFP TGF-b/SMAD3 reporter, GFP fluorescence, 18 h; TGF-beta stimulated, 500 pg/mL final; Potency, µM (doses to about 46.1 µM), for the others: at the top dose activity, negative = inhibition, most hits filed as inhibitors; hit rate 1.2% among 410,000; AID 588855; note: potency is the fitted concentration of half-maximal effect; % is set by controls: 0 for no effect and ±100 for the full control effect; nearly all actives have a fitted effect of over 65% in size
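Using HEPG2 CAGA-GFP reporter cells at 1000 cells/well, we pinned test compounds, stimulated with recombinant TGF-beta (500 pg/mL final) and measured total well GFP after 18 h.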
CtBP-E1A blk – blocks the CtBP interaction with E1A | AlphaScreen GST-E1A/His-CtBP binding, 1536-well; stronger effect = lower value | activity change, % (concentration not given with the values) | hit rate 0.49% among 340,000 | AID 651724; in the data active = activity change below about -65%; inconclusive = mostly about -30% to -63%; note: % is set by controls: 0 for no effect and ±100 for the full control effect
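Steps: dispense buffer (Tris pH 8.0, NaCl 300 mM, TCEP 1 mM, BSA, Tween 20); add 5X protein mix (GST-E1A, His-CtBP, 125 nM each); pin 23 nL compound; 2 h at 37 °C, dark; add 5X beads (50 ug/mL); 1 h; read.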
An asterisk follows results filed as active; i = inactive; ? = inconclusive; . = no result given; ! = repeats disagree; [ ] = dose if it differs, or a comment. Unless noted, calls come from the whole dose curve; as a rule, active = well fitted curve in the direction sought with a large enough effect; inconclusive = small, poorly fitted or top-dose-only effect, or another doubt; inactive = no such curve, though single readings can be large; an effect the other way counts as inactive or inconclusive.

SMILES	HepG2 viability	ATXN viability	ATXN2 expr inh	Six1-Eya2 inh	TGFb inhibitor	CtBP-E1A blk
CC(C)(C)OC(=O)NCCCC[C@H](NC(=O)c1[nH]cnc1C(=O)Nc1ccc(Cl)cc1)C(=O)OC(C)(C)C	-35%	?	?	0	14µM*	.
O=C1NC[C@@H](CCCCN2C[C@H](Cc3ccccc3)N(Cc3ccccc3)C(=O)C2=O)N(Cc2ccccc2)C1=O	.	i	13%	-8	.	2
CCCC(c1nnnn1Cc1ccc(OC)cc1)N1CCC(C(N)=O)CC1 (stereo not drawn)	-10%	i	-11%	6	-16%	0
COc1ccc(F)cc1-c1cc(NC=O)c2ncc(-c3cccc(C(=O)N(C)C)c3)n2c1	-28%	?	25µM*	?	-5%	?
COc1ccc(NC(=O)c2ccc3oc(=O)c(S(=O)(=O)c4ccc(F)cc4)cc3c2)cc1OC	-73%	?	-25%	.	11µM*	.
O=C(CNC(=O)c1ccccc1Br)N/N=C/c1cc(Br)ccc1O	-8%	i	10µM*	?	-17%	-73*
Cc1onc(-c2ccccc2)c1C(=O)N/N=C/c1ccco1	-68%	i	1%	-16	-11%	-2
COc1cccc(C(=O)NCC(=O)OCC(=O)Nc2ncc(Cl)cc2Cl)c1	10µM*	i	10%	-12	40%	-7
Cc1cc(C(=O)NCC2CCC3(CCN(Cc4ccccc4C)CC3)O2)n(C)n1 (stereo not drawn)	.	i	.	.	.	.
COc1ccccc1N1CCN(Cc2nc(-c3cc(OC)c(OC)c(OC)c3)no2)CC1	-26%	i	0%	.	?	.
COc1ccc(Cl)cc1NC(=O)Nc1cccc([N+](=O)[O-])c1C	-2%	?	20µM*	-1	?	-1
CCN1/C(=C/C(C)=C/c2sc3ccccc3[n+]2CC)Sc2ccccc21	-91%	5.6µM*	?	-80*!	4.5µM*	?
CC(=O)Nc1ccc(S(=O)(=O)N2CCN(Cc3ccncc3)CC2)cc1	-12%	i	-25%	2	-14%	2
CCCCS(=O)(=O)/C=C\C=C/S(=O)(=O)CCCC	-79%	8.9µM*	7.1µM*	-5	?	-5
Cc1cc(C)cc(NC(=O)Cn2cc(C(=O)C3CCCCC3)c3ccccc32)c1	-24%	i	16%	.	-2%	.
CCOC(=O)C1=C(N)Oc2cc(O)ccc2C1c1cccc(Cl)c1 (stereo not drawn)	3%	i	-15%	2	20µM*	-2
CCC[C@@H](CNC)NC[C@H](Cc1ccccc1)NCCCCc1ccccc1	-123%	.	25µM*	-4	?	-8
COc1ccccc1-c1cccc([C@@H]2C[C@H]3[C@H](CON3C)CN2Cc2ccccc2)c1	-21%	?	-17%	-28	?	-20
CC(C)C[C@@H]1NC(=O)[C@H](Cc2ccccc2)N(C)C(=O)[C@H](C)NC(=O)c2ccccc2NC(=O)[C@H](Cc2ccc(O)cc2)N(C)C1=O	-19%	i	?	-7	-9%	-6
O=C(NCc1ccc(Cl)cc1)c1cnc(N2CCOCC2)c2ccccc12	-30%	.	.	.	?	.
Cc1ccccc1Cn1cc(NC(=O)c2cc3nc(-c4ccco4)cc(C(F)(F)F)n3n2)cn1	-4%	i	-10%	-16	-9%	-12
CCN1CSC(=S)N(Cc2ccc(OC)cc2)C1	7.9µM*	?	.	0	4µM*	-2
CC(C)CCNC1=NCCCCC1	11µM*	i	4%	2	?	10
CCc1nc2c(OCCC3CCCCC3)cccn2c1N(C)C(=O)c1ccc(C)cc1	20µM*	?	?	-13	?	-19
CCCOc1cccc(-c2cc(C(=O)N/N=C/c3ccccn3)c3ccccc3n2)c1	-2%	?	7.1µM*	-13	?	-24
SMILES	HepG2 viability	ATXN viability	ATXN2 expr inh	Six1-Eya2 inh	TGFb inhibitor	CtBP-E1A blk
COc1ccc(CNc2nc(Cl)nc3nc[nH]c23)cc1	1%	.	.	.	31%	.
CN(C)CC(CCC(CN(C)C)C(=O)c1ccccc1)C(=O)c1ccccc1 (stereo not drawn)	-103%	7.5µM*	7.5µM*	-15	6.3µM*	8
COC(=O)[C@@]1(Cc2ccc(OC)cc2)[C@H]2c3cc(C(=O)N(C)C)n(Cc4c(CO)[nH]cc(C)c4=O)c3C[C@H]2CN1C(=O)c1ccccc1	-1%	i	1%	-4	3%	-2
CC(CNC(=O)Cn1ncc2c3ccccc3n(Cc3cccc(Cl)c3)c2c1=O)c1ccccc1 (stereo not drawn)	5%	i	5%	.	7%	.
COC(=O)c1c(OCc2cccnc2)cc(=O)n2c1CCN(C(=O)c1ccc(OC)c(F)c1)CC2	.	i	.	.	.	.
CCOC(=O)C(=O)CCCCCCl	.	i	8%	.	.	.
CC(=O)Cc1cc(O)c2ccccc2c1OC(=O)c1ccccc1	20µM*	.	-16%	-12	?	-8
CC(C)c1nc(CN(C)C(=O)N[C@H](C(=O)N[C@@H](Cc2ccccc2)C[C@H](O)[C@H](Cc2ccccc2)NC(=O)OCc2cncs2)C(C)C)cs1	.	?	27µM*!	.	.	.
O=[N+]([O-])c1ccc(O)c(-c2nn[nH]n2)c1	-32%	i	65%	-92*	10%	-94*
COc1cc(CN2CCCC(n3cc(C(=O)N4CCCC4)nn3)C2)cc(OC)c1 (stereo not drawn)	.	i	.	.	.	.
OC1CCCN(Cc2ccc3ccc4cccc5ccc2c3c45)C1 (stereo not drawn)	-60%	?	?	-1	20µM*	-7
CC1=Nc2ccccc2/C1=C/c1sc(=S)n(-c2cccc(C(=O)O)c2)c1O	-1%	i	-7%	?	42%	-67*
